BAZ2B block: qHTS Assay for Inhibitors of BAZ2B; Bromodomain adjacent to zinc finger domain protein 2B (Homo sapiens), Q9UIF8; AlphaScreen BAZ2B-H3K14Ac peptide displacement; Potency, µM (highest dose often 114 µM), usual class: inhibitors; 4.4% of 360,000 active; AID 504333, 2011; further: nearly all actives have a fitted effect of over 60% in size
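In this displacement format the biotinylated H3(5-23) peptide acetylated at Lys14 serves as ligand at 50 nM, with BAZ2B at 50 nM in PBS pH 7.4 containing 0.01% Tween-20. Donor and acceptor beads are 10 ug/mL final.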
PLK1 PBD inh: qHTS for Inhibitors of PLK1-PDB (polo-like kinase 1 - polo-box domain): Primary Screen; Plk1 PBD binding of FITC phosphopeptide, fluorescence polarization; Potency, µM, most hits filed as inhibitors; 2.8% of 360,000 active; AID 720504, 2013; further: series mostly up to about 57 µM; nearly all actives have a fitted effect of over 65% in size
Sfp inh: qHTS Assay for Inhibitors of Bacillus subtilis Sfp phosphopantetheinyl transferase (PPTase). Potency, µM, hits mostly inhibitors. 4'-phosphopantetheinyl transferase ffp (Bacillus subtilis), Q9F4F7. Biochemical Sfp PPTase activity, qHTS. AID 1490, 2009. 3.5% of 310,000 active;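 further: the enzyme is Sfp with the accession as filed and its product quenches rhodamine fluorescence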
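Fluorescence-quenching assay: 15 nM Sfp-PPTase preincubated 15 min at room temperature with compound, then 5 uM rhodamine-CoA and 12.5 uM BHQ-2-labelled YbbR peptide added. Fluorescence (ex 525/em 598 nm) read at start and after 30 min; difference gives rate.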
HP1b chromo inh: HTS for Inhibitors of HP1-beta Chromodomain Interactions with Methylated Histone Tails; Chromobox protein homolog 1 (Homo sapiens), P83916; AlphaScreen HP1-beta / biotin-H3K9me3 peptide binding; Potency, µM (series often up to 114 µM), usual class: inhibitors; 0.56% of 390,000 active; further: nearly all actives have a fitted effect of over 70% in size
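AlphaScreen: HP1-beta (50 nM) preformed 30 min with biotin-H3(1-18)K9me3 peptide (50 nM) in PBS pH 7.4, 0.01% Tween-20. Compound added for 30 min at RT, then streptavidin donor/nickel chelate acceptor beads (10 ug/mL) for 30 min.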
G9a inh: qHTS Assay for Inhibitors of Histone Lysine Methyltransferase G9a; Histone-lysine N-methyltransferase EHMT2 (Homo sapiens), Q96KQ7; G9a H3K9 monomethylation, AlphaScreen, 2 h; Potency, µM (series often up to 102 µM), actives largely listed as inhibitors; 8.8% of 350,000 active; AID 504332, 2011; further: nearly all actives have a fitted effect of over 75% in size
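Methyltransferase reactions run at room temperature for 2 h (20 nM enzyme, 500 nM biotin-H3K9 peptide, 20 uM SAM) after a 15 min compound preincubation; product detected by AlphaScreen beads and anti-H3K9me1 antibody.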
JMJD2A Tudor inh: qHTS Assay for Inhibitors of JMJD2A-Tudor Domain; Lysine-specific demethylase 4A (Homo sapiens), O75164; AlphaScreen JMJD2A-Tudor / H3K4me3 peptide binding; Potency, µM (doses to about 114 µM), actives largely listed as inhibitors; 4.4% of 390,000 active; further: nearly all actives have a fitted effect of over 50% in size
TbPYK inh: qHTS of Trypanosoma Brucei Inhibitors: Confirmatory Assay for Cherry-picked Compounds. AID 720569, 2013. shares compounds with PLK1 PBD inh. Potency, µM (series often up to 76.9 µM), hits mostly inhibitors. 67% of 890 active. recombinant TbPYK, Kinase-Glo ATP luminescence; further: nearly all actives have a fitted effect of over 70% in size
TbPYK ADP-Glo: qHTS of Trypanosoma Brucei Inhibitors: Orthogonal Assay for Cherry-picked Compounds; 62% of 890 active; shares compounds with PLK1 PBD inh; Potency, µM (top dose mostly 76.9 µM), hits mostly inhibitors; recombinant TbPYK, ADP-Glo luminescence, 60 min; further: nearly all actives have a fitted effect of over 75% in size
Each line names hits and unclear results; the compound was inactive in the other large screens (follow-up assays come after a bar, where shown). An excerpt weighted towards active compounds, which were near 12% of everything screened. The call rests on the fitted dose curve; in most records, active means well fitted curve in the direction sought with a large enough effect; inconclusive means small, poorly fitted or top-dose-only effect, or another doubt; inactive means no such curve, though single readings can be large; an effect the other way counts as inactive or inconclusive.

CC(=O)Oc1ccc2cc(-c3nc4c(s3)CCc3ccccc3-4)c(=O)oc2c1	none (no result: BAZ2B block, PLK1 PBD inh, Sfp inh, G9a inh)
Cc1ccc2nc(N3CCN(c4ccccc4F)CC3)c3nnnn3c2c1	none (no result: PLK1 PBD inh, Sfp inh)
COC(=O)c1cc2c(ccn2-c2ccc(F)cc2)n1C(C)C	BAZ2B block inconclusive, HP1b chromo inh inconclusive, JMJD2A Tudor inh inconclusive
NC(=O)CN1C(=O)/C(=c2\sc3nc(=O)c(Cc4ccccc4)nn3c2=O)c2ccccc21	PLK1 PBD inh 6µM, Sfp inh 11µM, G9a inh 7.9µM | TbPYK inh 28µM | TbPYK ADP-Glo 16µM
Nc1ccc(S(=O)(=O)c2cc(O)c3ccccc3c2O)cc1	PLK1 PBD inh 2.67µM, HP1b chromo inh 12.6µM, JMJD2A Tudor inh 44.7µM (no result: BAZ2B block, Sfp inh, G9a inh) | TbPYK inh 12.6µM | TbPYK ADP-Glo 31.6µM
O=S(=O)(/N=S1\CC=CCN1S(=O)(=O)c1ccccc1)c1ccccc1 (stereo unspecified)	PLK1 PBD inh 3.4µM, HP1b chromo inh inconclusive (no result: BAZ2B block, Sfp inh, G9a inh) | TbPYK inh 0.5µM | TbPYK ADP-Glo 1.4µM
Cc1ccc(-c2nc3ccccc3[nH]2)cc1NC(=O)c1ccc2c(c1)OCO2	G9a inh inconclusive
CN(C)c1ccc(/C=N/NC(=O)C2COc3ccccc3O2)o1 (stereo unspecified)	Sfp inh inconclusive, G9a inh inconclusive | TbPYK inh inconclusive | TbPYK ADP-Glo 35µM
Cc1ccc(-c2[nH]ncc2CNCc2ccccc2)cc1	none (no result: BAZ2B block, PLK1 PBD inh, Sfp inh, G9a inh)
COc1ccc(OC)c(-n2c(=S)[nH]c3c(sc(=S)n3-c3ccccc3)c2=O)c1	JMJD2A Tudor inh inconclusive | TbPYK inh 16µM | TbPYK ADP-Glo 16µM
O=c1[nH]c2ccc(Cl)cc2c(-c2ccccc2)c1SC(=S)N1CCOCC1	PLK1 PBD inh 27µM, Sfp inh 11µM, G9a inh inconclusive, JMJD2A Tudor inh inconclusive | TbPYK inh 4.5µM | TbPYK ADP-Glo 5.6µM
NC(=O)c1ccc(N2CCN(c3ccc(O)cc3)CC2)c([N+](=O)[O-])c1	BAZ2B block inconclusive, Sfp inh 32µM, HP1b chromo inh 79µM, G9a inh inconclusive, JMJD2A Tudor inh 25µM | TbPYK inh 14µM | TbPYK ADP-Glo inconclusive
CC1C(=O)N(Cc2cn(CCC3OCCCO3)nn2)CCS(=O)(=O)N1Cc1ccc(-c2ccncc2)cc1 (stereo unspecified)	none (no result: BAZ2B block, Sfp inh, HP1b chromo inh, G9a inh, JMJD2A Tudor inh)
Cc1ccc(S(=O)(=O)NCC(=O)N(CC(=O)NCC2CCCO2)Cc2ccc(Cl)cc2)cc1 (stereo unspecified)	none
COc1ccc(C(=O)OC(C)C(=O)NC2CCCc3ccccc32)cc1OC (stereo unspecified)	none (no result: Sfp inh)
CCOc1cccc(N2CCN(CCNC(=O)Nc3ccc(C)cc3)CC2)c1C	none
CCCNC(=O)N(C)C[C@@H]1Oc2ncc(-c3ccncc3)cc2C(=O)N([C@H](C)CO)C[C@@H]1C	none (no result: BAZ2B block, Sfp inh, HP1b chromo inh, G9a inh, JMJD2A Tudor inh) | TbPYK inh 22µM | TbPYK ADP-Glo 32µM
O=C1CCCC2=C1C1(CCCC1)N=C(Nc1nc3cc(Br)ccc3o1)N2	none (no result: BAZ2B block, PLK1 PBD inh, Sfp inh, HP1b chromo inh, G9a inh)
O=C(O)C1(Nc2ccccc2)CCCC1	none (no result: BAZ2B block, Sfp inh, G9a inh)
CCCCC(=O)N(Cc1ccc2c(c1)OCO2)Cc1nc2ccccc2c(=O)[nH]1	PLK1 PBD inh 6.7µM, JMJD2A Tudor inh 31.6µM | TbPYK inh inactive | TbPYK ADP-Glo inactive
COc1cc(-c2noc(-c3ccc(NC4CCCCC4)c([N+](=O)[O-])c3)n2)cc(OC)c1OC	G9a inh inconclusive (no result: PLK1 PBD inh, Sfp inh)

Screening results as filed in PubChem BioAssay.
